# Source: PubChem BioAssay (NCI)
# About 79,000 compounds went through this panel and 15% of them were active in at least one assay; those are over-represented in the sample as a whole. A number with no mark means an inactive call. Activity calls are given as the source filed them. Rule as the data show it: active = growth inhibition above about 70%; inactive = the rest.
# Tests used:
# [1] = NCI Yeast Anticancer Drug Screen. Data for the rad52 strain (AID 147);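 also: 0% = growth of vehicle-treated control cultures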; details: S. cerevisiae rad52 mutant growth inhibition, active compounds read high
# Outline: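 Growth of repair-deficient yeast cells was compared between compound-treated and vehicle-treated cultures to give percent inhibition.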
# [2] = NCI Yeast Anticancer Drug Screen. Data for the wt1 strain (AID 149);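 also: 0% = growth of vehicle-treated wt1 cultures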; details: S. cerevisiae wt1 strain (SPY 50644) growth inhibition, active compounds read high
# Outline: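 Growth inhibition read against vehicle controls after compound exposure of the wt1 yeast strain.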
# [3] = NCI Yeast Anticancer Drug Screen. Data for the mgt1 strain (AID 153); details: S. cerevisiae mgt1 mutant growth inhibition, active compounds read high
# Outline: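 Compounds were applied to mgt1 mutant yeast, and growth was then compared against vehicle-treated control cultures to give percent inhibition.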
# [4] = NCI Yeast Anticancer Drug Screen. Data for the rad50 strain (AID 155);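 also: 0% = growth of vehicle-only cultures of the same strain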; details: S. cerevisiae rad50 strain growth inhibition, active compounds read high
# Outline: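 Readout: growth inhibition relative to vehicle-treated cultures. Compound exposure was carried out in a genetically defined yeast strain deficient in DNA damage repair.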
# [5] = NCI Yeast Anticancer Drug Screen. Data for the mec2-1 strain (AID 157); details: S. cerevisiae mec2-1 strain, active compounds read high
# Outline: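 Compounds were applied to mec2-1 yeast cells. Their growth was then compared with that of vehicle-treated cultures to give growth inhibition.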
# [6] = NCI Yeast Anticancer Drug Screen. Data for the rad14 strain (AID 159);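 also: 0% = growth of vehicle-treated control cultures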; details: S. cerevisiae rad14 strain growth inhibition, active compounds read high
# Outline: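 Growth inhibition vs vehicle controls; genetically altered yeast strain (DNA damage repair defect) treated with test compounds.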
# [7] = NCI Yeast Anticancer Drug Screen. Data for the sgs1 mgt1 strain (AID 161);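 also: 0% = growth of cultures given vehicle only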; details: S. cerevisiae sgs1 mgt1 strain, active compounds read high
# Outline: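 Percent growth inhibition was derived by comparing compound-exposed mutant yeast with vehicle-exposed cultures. The strain carries alterations in DNA damage repair.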
# [8] = NCI Yeast Anticancer Drug Screen. Data for the CLN2oe strain (AID 163);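 also: 0% = growth of vehicle-only control cultures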; details: S. cerevisiae CLN2oe strain, active compounds read high
# Outline: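 Cells of an engineered yeast line with disturbed cell-cycle regulation are treated with compound. Inhibition of growth is then calculated relative to the vehicle-treated reference.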
# [9] = NCI Yeast Anticancer Drug Screen. Data for the cln2 rad14 strain (AID 165);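 also: 0% = growth equal to vehicle treated cultures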; details: S. cerevisiae cln2 rad14 strain, active compounds read high
# Outline: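 Strain: cln2 rad14 yeast, altered in cell cycle control and DNA damage repair. Read-out: growth inhibition vs vehicle.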
# [10] = NCI Yeast Anticancer Drug Screen. Data for the bub3 strain (AID 167); details: S. cerevisiae bub3 mutant strain, active compounds read high
# Outline: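 Readout: yeast growth inhibition, expressed relative to vehicle-only wells. The test organism is a mutant strain from a panel with lesions in DNA repair or checkpoint genes.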
# [11] = NCI Yeast Anticancer Drug Screen. Data for the wt2 strain (AID 169);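 also: 0% = growth of vehicle-treated yeast cultures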; details: S. cerevisiae wt2 strain growth inhibition, active compounds read high
# Outline: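 Growth of compound-treated yeast is measured and expressed as inhibition relative to vehicle-only controls.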
# [12] = NCI Yeast Anticancer Drug Screen. Data for the mlh1 strain (AID 171);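 also: 0% = growth of vehicle-treated control cultures of the same strain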; details: S. cerevisiae mlh1 strain growth inhibition, active compounds read high
# Outline: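 Test agents were incubated with yeast bearing a defined DNA damage repair or cell cycle control alteration; values are growth inhibition normalised to vehicle-treated cultures.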
# [13] = NCI Yeast Anticancer Drug Screen. Data for the sgs1 strain (AID 173);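 also: 0% = growth of vehicle-only control cultures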; details: S. cerevisiae sgs1 mutant, active compounds read high
# Outline: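 Strain with an altered DNA repair or cell cycle pathway exposed to compound. Growth then measured. Value = inhibition versus vehicle control.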
# [14] = NCI Yeast Anticancer Drug Screen. Data for the mlh1 rad18 strain (AID 175); details: S. cerevisiae mlh1 rad18 strain growth inhibition, active compounds read high
# Outline: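 A repair-deficient yeast strain is exposed to test compound, and growth is scored relative to vehicle-treated controls.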
# [15] = NCI Yeast Anticancer Drug Screen. Data for the rad18 strain (AID 177); details: S. cerevisiae rad18 mutant growth inhibition, active compounds read high
# Outline: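 DNA-repair-defective yeast; compound treatment; growth inhibition scored against vehicle.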
# [16] = at 5.0 µM (retest, dose inferred, filed as 0.5)
# [17] = at 50.0 µM (retest, dose inferred, filed as 5.0)
smiles,measurement,setting,value
COc1ccccc1/C=C1\Sc2scc(-c3cccc([N+](=O)[O-])c3)[n+]2C1=O,growth inhibition,[1]; at 1.2 µM,31%
same,growth inhibition,[1]; at 3.7 µM,80% (active)
same,growth inhibition,[1]; at 11.0 µM,98% (active)
same,growth inhibition,[1]; at 33.0 µM,97% (active)
same,growth inhibition,[1]; at 100.0 µM,93% (active)
same,growth inhibition,[2]; at 1.2 µM,33%
same,growth inhibition,[2]; at 3.7 µM,91% (active)
same,growth inhibition,[2]; at 11.0 µM,99% (active)
same,growth inhibition,[2]; at 33.0 µM,98% (active)
same,growth inhibition,[2]; at 100.0 µM,94% (active)
same,growth inhibition,[3]; at 1.2 µM,63%
same,growth inhibition,[3]; at 3.7 µM,98% (active)
same,growth inhibition,[3]; at 11.0 µM,99% (active)
same,growth inhibition,[3]; at 33.0 µM,94% (active)
same,growth inhibition,[3]; at 100.0 µM,91% (active)
same,growth inhibition,[4]; at 1.2 µM,47%
same,growth inhibition,[4]; at 3.7 µM,93% (active)
same,growth inhibition,[4]; [16],12%
same,growth inhibition,[4]; at 11.0 µM,98% (active)
same,growth inhibition,[4]; at 33.0 µM,92% (active)
same,growth inhibition,[4]; [17],96% (active)
same,growth inhibition,[4]; at 50.0 µM,85.7% (active)
same,growth inhibition,[4]; at 100.0 µM,91% (active)
same,growth inhibition,[5]; at 1.2 µM,67%
same,growth inhibition,[5]; at 3.7 µM,98% (active)
same,growth inhibition,[5]; [16],16%
same,growth inhibition,[5]; at 11.0 µM,99% (active)
same,growth inhibition,[5]; at 33.0 µM,96% (active)
same,growth inhibition,[5]; [17],96% (active)
same,growth inhibition,[5]; at 50.0 µM,89.1% (active)
same,growth inhibition,[5]; at 100.0 µM,90% (active)
same,growth inhibition,[6]; at 1.2 µM,28%
same,growth inhibition,[6]; at 3.7 µM,90% (active)
same,growth inhibition,[6]; at 11.0 µM,99% (active)
same,growth inhibition,[6]; at 33.0 µM,97% (active)
same,growth inhibition,[6]; at 100.0 µM,94% (active)
same,growth inhibition,[7]; [16],46%
same,growth inhibition,[7]; [17],98% (active)
same,growth inhibition,[7]; at 50.0 µM,89.3% (active)
same,growth inhibition,[8]; at 1.2 µM,46%
same,growth inhibition,[8]; at 3.7 µM,82% (active)
same,growth inhibition,[8]; at 11.0 µM,99% (active)
same,growth inhibition,[8]; at 33.0 µM,97% (active)
same,growth inhibition,[8]; at 100.0 µM,95% (active)
same,growth inhibition,[9]; [16],15%
same,growth inhibition,[9]; [17],96% (active)
same,growth inhibition,[9]; at 50.0 µM,87.6% (active)
same,growth inhibition,[10]; at 1.2 µM,70% (active)
same,growth inhibition,[10]; at 3.7 µM,96% (active)
same,growth inhibition,[10]; [16],92% (active)
same,growth inhibition,[10]; at 11.0 µM,99% (active)
same,growth inhibition,[10]; at 33.0 µM,95% (active)
same,growth inhibition,[10]; [17],95% (active)
same,growth inhibition,[10]; at 50.0 µM,83.8% (active)
same,growth inhibition,[10]; at 100.0 µM,84% (active)
same,growth inhibition,[11]; at 1.2 µM,18%
same,growth inhibition,[11]; at 3.7 µM,59%
same,growth inhibition,[11]; at 11.0 µM,98% (active)
same,growth inhibition,[11]; at 33.0 µM,98% (active)
same,growth inhibition,[11]; at 100.0 µM,95% (active)
same,growth inhibition,[12]; at 1.2 µM,34%
same,growth inhibition,[12]; at 3.7 µM,89% (active)
same,growth inhibition,[12]; at 11.0 µM,99% (active)
same,growth inhibition,[12]; at 33.0 µM,97% (active)
same,growth inhibition,[12]; at 100.0 µM,90% (active)
same,growth inhibition,[13]; at 1.2 µM,34%
same,growth inhibition,[13]; at 3.7 µM,89% (active)
same,growth inhibition,[13]; at 11.0 µM,99% (active)
same,growth inhibition,[13]; at 33.0 µM,97% (active)
same,growth inhibition,[13]; at 100.0 µM,90% (active)
same,growth inhibition,[14]; [16],13%
same,growth inhibition,[14]; [17],96% (active)
same,growth inhibition,[14]; at 50.0 µM,89.2% (active)
same,growth inhibition,[15]; at 1.2 µM,14%
same,growth inhibition,[15]; at 3.7 µM,82% (active)
same,growth inhibition,[15]; at 11.0 µM,98% (active)
same,growth inhibition,[15]; at 33.0 µM,96% (active)
same,growth inhibition,[15]; at 100.0 µM,93% (active)
